# From PubChem BioAssay AID720593 (Broad Institute, 2013)
# Entries with a potency or affinity are not part of this list. Activity calls are given as the source filed them.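 Rule for the calls: active = falling viability curve whose half-maximal potency lies within twice the top valid tested dose; inconclusive = flat curve with moderate signal loss, or unreliable curve fit; inactive = the rest.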
# Assay: HeLa cell cytotoxicity, dose response, cytotoxicity control, CellTiter-Glo luminescence, dry powder, set 2 (AID 720593)
# Settings: HeLa viability, ATP luminescence (CellTiter-Glo), 72 h; series mostly up to 26 µM
row,Compound,outcome
1,CC1CCN(S(=O)(=O)c2ccc(C(=O)Nc3nnc(-c4ccno4)o3)cc2)CC1,inactive
2,Cc1ccc(S(=O)(=O)CCc2nnc(NC(=O)c3ccccc3)s2)cc1,inactive
3,CC1CCN(S(=O)(=O)c2ccc(C(=O)Nc3nnc(-c4ccccn4)o3)cc2)CC1,inactive
4,CC1CC(C)CN(S(=O)(=O)c2ccc(C(=O)Nc3nnc(C4=COCCO4)o3)cc2)C1 (centres undefined),inactive
5,CC1CCN(S(=O)(=O)c2ccc(C(=O)Nc3nnc(C4CC4)o3)cc2)CC1,inactive
6,CC1CCN(S(=O)(=O)c2ccc(C(=O)Nc3nnc(-c4cccs4)o3)cc2)CC1,inactive
7,Cc1c(C(=O)N(C)C)sc2nc(-c3ccccn3)[nH]c(=O)c12,inactive
8,Cc1ccc(C(=O)Nc2nc(-c3ccccc3)cs2)o1,inactive
9,O=C(CSc1ccc(-c2ccccn2)nn1)N1CCCC1,inactive
10,FC(F)(F)c1cc(-c2nn[nH]n2)cc(C(F)(F)F)c1,inactive
11,Cc1cccc(NC(=O)CSc2ccc(-c3ccccn3)nn2)c1C,inactive
12,COC(=O)Cc1cc(=O)n(-c2nc3ccccc3[nH]2)[nH]1,inactive
13,CC1CCN(S(=O)(=O)c2ccc(C(=O)Nc3nnc(-c4ccccc4)o3)cc2)CC1,inactive
14,CC(C)Cc1nnc(NC(=O)c2cccc(S(=O)(=O)N3CCOCC3)c2)s1,inactive
15,Cc1ccc(C(=O)Nc2nc(-c3ccccn3)cs2)cc1S(=O)(=O)N1CCOCC1,inactive
16,CC1CCN(S(=O)(=O)c2ccc(C(=O)Nc3nnc(C4=COCCO4)o3)cc2)CC1,inactive
17,CC1CCCN(S(=O)(=O)c2ccc(C(=O)Nc3nnc(C4=COCCO4)o3)cc2)C1 (centres undefined),inactive
18,Cc1nnc(NC(=O)c2ccc(S(=O)(=O)N3CCCCC3)cc2)o1,inactive
19,CC1CCN(S(=O)(=O)c2ccc(C(=O)Nc3nnc(-c4ccco4)o3)cc2)CC1,inactive
20,O=C(Nc1nc(-c2ccncc2)cs1)c1ccco1,inactive
21,O=C(CSc1ccc(-c2ccccn2)nn1)NC1CCCCC1,inactive
22,COC(=O)c1ccc(NC(=O)CSc2ccc(-c3ccccn3)nn2)cc1,inactive
23,O=C(Nc1nnc(C2=COCCO2)o1)c1ccc(S(=O)(=O)N2CCCCC2)cc1,inactive
24,O=C(CSc1ccc(-c2ccccn2)nn1)Nc1nccs1,inactive
